{"source": "the supplement of paper PMC10720658", "note": "± gives the standard deviation of the averaged measurements."}
{"system": "AEK1 (Tb927.3.2440)", "test": "percent reduction in TR-FRET probe signal relative to DMSO control; higher = stronger displacement of ATP-site probe (binding)", "conditions": "1 µM; incubation time 1 h", "units": {"percent reduction in TR-FRET probe signal": "%"}}
{"smiles": "CNc1nc(-c2ccc3c(N)n[nH]c3c2)cc(N2C[C@@H](C(=O)NC3CCCCC3)CC[C@H]2C)n1", "percent reduction in TR-FRET probe signal": "14.7 ± 20"}
{"smiles": "CCn1c(N)c(C(=O)NC)c(=O)c2ccc(C#C[C@@](C)(O)COC)nc21", "percent reduction in TR-FRET probe signal": "10.3 ± 4.8"}
{"smiles": "CCOc1cc2ncc(C#N)c(Nc3ccc(F)c(Cl)c3)c2cc1NC(=O)/C=C/CN(C)C", "note": "[Pelitinib (EKB-569)]", "percent reduction in TR-FRET probe signal": "4.14 ± 4.7"}
{"smiles": "CN(C)Cc1cccc(N/C(=C2\\C(=O)Nc3cc(C(=O)N(C)C)ccc32)c2ccccc2)c1", "percent reduction in TR-FRET probe signal": "-0.927 ± 9.6"}
{"smiles": "COc1cc(Nc2ncc(F)c(Nc3ccc4c(n3)NC(=O)C(C)(C)O4)n2)cc(OC)c1OC.O=S(=O)(O)c1ccccc1", "percent reduction in TR-FRET probe signal": "85.4 ± 8"}
{"smiles": "Cc1cn(-c2cc(NC(=O)c3ccc(C)c(Nc4nccc(-c5cccnc5)n4)c3)cc(C(F)(F)F)c2)cn1", "note": "[Nilotinib (AMN-107)]", "percent reduction in TR-FRET probe signal": "17.5 ± 28"}
{"smiles": "CC(C)CCN1c2nc(Nc3cc(F)c(O)c(F)c3)ncc2N(C)C(=O)C1C", "note": "(centres undefined)", "percent reduction in TR-FRET probe signal": "-13.7 ± 9.2"}
{"smiles": "NC(=O)c1ccc(-c2nc(-c3ccc4c(c3)OCCO4)c(-c3ccccn3)[nH]2)cc1", "percent reduction in TR-FRET probe signal": "-1.5 ± 7.3"}
{"smiles": "O=c1cc(-c2ccccc2)oc2c(O)c(O)ccc12", "note": "[7,8-Dihydroxyflavone]", "percent reduction in TR-FRET probe signal": "-6.52 ± 5.7"}
{"smiles": "CC1(COc2ccc3c(c2)ncn3-c2ccc3cccc(N4CCC(N)CC4)c3n2)COC1", "percent reduction in TR-FRET probe signal": "18.8 ± 11"}
{"smiles": "COc1cc2nccc(Oc3ccc(NC(=O)C4(C(=O)Nc5ccc(F)cc5)CC4)cc3)c2cc1OC", "percent reduction in TR-FRET probe signal": "-3.97 ± 6.1"}
{"smiles": "COc1ccc(F)c(F)c1C(=O)c1cnc(NC2CCN(S(C)(=O)=O)CC2)nc1N", "percent reduction in TR-FRET probe signal": "4.07 ± 8.4"}
{"smiles": "Cc1cc(C)c(/C=C2\\C(=O)Nc3ccccc32)[nH]1", "note": "[Semaxanib (SU5416)]", "percent reduction in TR-FRET probe signal": "2.37 ± 8.9"}
{"smiles": "CN1CCC(Nc2nc(Nc3ccc(Oc4ccccc4)cc3)c3c(=O)[nH]cc(Br)c3n2)CC1", "percent reduction in TR-FRET probe signal": "35.3 ± 9.5"}
{"smiles": "Cc1nc(NC(=O)N2CCC[C@H]2C(N)=O)sc1-c1csc(C(C)(C)C)n1", "percent reduction in TR-FRET probe signal": "3.71 ± 6.7"}
{"smiles": "COc1cc2ncnc(Nc3cccc(Cl)c3F)c2cc1OC(=O)N1CCN(C)C[C@H]1C", "percent reduction in TR-FRET probe signal": "9.77 ± 13"}
{"smiles": "COCCOc1ccc2c(c1)ncn2-c1ccc2cccc(N3CCC(N)CC3)c2n1", "percent reduction in TR-FRET probe signal": "24.4 ± 7.1"}
{"smiles": "Cc1ccc(C(=O)Nc2cccc(C(F)(F)F)c2)cc1Nc1nc(-c2cccnc2)nc2c1cnn2C", "percent reduction in TR-FRET probe signal": "1 ± 8.4"}
{"smiles": "CCS(=O)(=O)Nc1ccc2c(c1)/C(=C(/Nc1ccc(CN3CCCCC3)cc1)c1ccccc1)C(=O)N2", "note": "[Hesperadin]", "percent reduction in TR-FRET probe signal": "97.4 ± 5.1"}
{"smiles": "Cc1c(Cn2c(C)nc3c(C(=O)O)cc(N4CCOCC4)cc32)cccc1C(F)(F)F", "percent reduction in TR-FRET probe signal": "1.17 ± 7.4"}
{"smiles": "CCN(CC)CCNC(=O)c1c(C)[nH]c(/C=C2\\C(=O)Nc3ccc(F)cc32)c1C.O=C(O)C[C@H](O)C(=O)O", "note": "[Sunitinib Malate]", "percent reduction in TR-FRET probe signal": "14.7 ± 14"}
{"smiles": "COc1cccc2cc(-c3nc([C@H]4CC[C@H](C(=O)O)CC4)n4ncnc(N)c34)[nH]c12", "percent reduction in TR-FRET probe signal": "-0.417 ± 9.2"}
{"smiles": "Cl.O=S(=O)(c1cccc2cnccc12)N1CCCNCC1", "note": "[Fasudil (HA-1077) HCl]", "percent reduction in TR-FRET probe signal": "4.93 ± 2"}
{"smiles": "CCNc1nc(Nc2cc(F)c(C(=O)N3CCOCC3)cc2OC)ncc1C(F)(F)F", "percent reduction in TR-FRET probe signal": "11.9 ± 11"}
{"smiles": "Cc1ccc2nc(NCCN)c3ncc(C)n3c2c1", "percent reduction in TR-FRET probe signal": "-7.43 ± 3.5"}
{"smiles": "COc1ccc(-c2nc(N3CCOCC3)c3sc(CN(C)c4ncc(C(=O)NO)cn4)cc3n2)cn1", "percent reduction in TR-FRET probe signal": "-2.41 ± 5.7"}
{"smiles": "CN1CCN(c2ccc(Nc3cc(-c4cccc(-n5ccc6cc(C7CC7)cc(F)c6c5=O)c4CO)cn(C)c3=O)nc2)CC1", "percent reduction in TR-FRET probe signal": "6.04 ± 9"}
{"smiles": "Cn1cnc2c(F)c(Nc3ccc(Br)cc3F)c(C(=O)NOCCO)cc21", "percent reduction in TR-FRET probe signal": "-1.44 ± 2.7"}
{"smiles": "CN1CCN(CCOc2cc(OC3CCOCC3)c3c(Nc4c(Cl)ccc5c4OCO5)ncnc3c2)CC1", "note": "[Saracatinib (AZD0530)]", "percent reduction in TR-FRET probe signal": "11.4 ± 13"}
{"smiles": "COc1cc(-c2cc(-c3ccc(N4CCNCC4)cc3)cnc2C)cc(OC)c1OC", "percent reduction in TR-FRET probe signal": "-4.94 ± 0.48"}
{"smiles": "C[C@@H]1CCN(C(=O)CC#N)C[C@@H]1N(C)c1ncnc2[nH]ccc12", "percent reduction in TR-FRET probe signal": "5.48 ± 7.8"}
{"smiles": "Cc1c[nH]c2nc(Nc3ccc(N4CCN(C)CC4)c(F)c3)nc(-c3cccc(CC#N)c3)c12", "percent reduction in TR-FRET probe signal": "56.3 ± 2"}
{"smiles": "C#Cc1cccc(Nc2ncnc3cc(OCCOC)c(OCCO)cc23)c1.Cl", "percent reduction in TR-FRET probe signal": "-0.453 ± 12"}
{"smiles": "CC(C)(C)Cn1c(N)nc2ccc(-c3[nH]c(C(C)(C)C)nc3-c3ccc(F)cc3)nc21.CS(=O)(=O)O.CS(=O)(=O)O", "percent reduction in TR-FRET probe signal": "-14.9 ± 5.8"}
